For five molecules, composite z-score and z-score results are on record in PubChem BioAssay.

The source made the active and inactive calls. Unless noted, the rule behind the calls is not given here.

Test [1] is described as follows: anti-His antibody binders, primary screen, artefact control for SMM control protein annotation, biochemical, small-molecule microarray, 635 nm fluorescence (AID 1128).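 Note: score merges feature fluorescence with signal-to-noise for each printed compound spot.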 The note with it: anti-His Alexa647 antibody binding, higher = more signal.
Test [2] deals with Human papillomavirus type 1a E7 protein (residues 1-88). Kind of test: HPV1a E7 small-molecule binders, primary screen, biochemical, small-molecule microarray, residues 1-88, 635 nm (AID 1129). The note with it: small-molecule microarray binding, fluorescence 635 nm; higher = more signal.
The target of test [3] is Focal adhesion kinase 1 (Homo sapiens) (UniProt Q05397). As to the kind of experiment: small-molecule microarray binders of FAK, primary screen, biochemical, 635/667 nm fluorescence, BSA, DTT (AID 1130).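 Note: composite of spot emission at 667 nm and signal to noise over triplicate slides.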 The note with it: PTK2 binding, 635 nm fluorescence, higher = more signal.
Sequence of Focal adhesion kinase 1 (Homo sapiens) (Q05397 whole entry, looked up): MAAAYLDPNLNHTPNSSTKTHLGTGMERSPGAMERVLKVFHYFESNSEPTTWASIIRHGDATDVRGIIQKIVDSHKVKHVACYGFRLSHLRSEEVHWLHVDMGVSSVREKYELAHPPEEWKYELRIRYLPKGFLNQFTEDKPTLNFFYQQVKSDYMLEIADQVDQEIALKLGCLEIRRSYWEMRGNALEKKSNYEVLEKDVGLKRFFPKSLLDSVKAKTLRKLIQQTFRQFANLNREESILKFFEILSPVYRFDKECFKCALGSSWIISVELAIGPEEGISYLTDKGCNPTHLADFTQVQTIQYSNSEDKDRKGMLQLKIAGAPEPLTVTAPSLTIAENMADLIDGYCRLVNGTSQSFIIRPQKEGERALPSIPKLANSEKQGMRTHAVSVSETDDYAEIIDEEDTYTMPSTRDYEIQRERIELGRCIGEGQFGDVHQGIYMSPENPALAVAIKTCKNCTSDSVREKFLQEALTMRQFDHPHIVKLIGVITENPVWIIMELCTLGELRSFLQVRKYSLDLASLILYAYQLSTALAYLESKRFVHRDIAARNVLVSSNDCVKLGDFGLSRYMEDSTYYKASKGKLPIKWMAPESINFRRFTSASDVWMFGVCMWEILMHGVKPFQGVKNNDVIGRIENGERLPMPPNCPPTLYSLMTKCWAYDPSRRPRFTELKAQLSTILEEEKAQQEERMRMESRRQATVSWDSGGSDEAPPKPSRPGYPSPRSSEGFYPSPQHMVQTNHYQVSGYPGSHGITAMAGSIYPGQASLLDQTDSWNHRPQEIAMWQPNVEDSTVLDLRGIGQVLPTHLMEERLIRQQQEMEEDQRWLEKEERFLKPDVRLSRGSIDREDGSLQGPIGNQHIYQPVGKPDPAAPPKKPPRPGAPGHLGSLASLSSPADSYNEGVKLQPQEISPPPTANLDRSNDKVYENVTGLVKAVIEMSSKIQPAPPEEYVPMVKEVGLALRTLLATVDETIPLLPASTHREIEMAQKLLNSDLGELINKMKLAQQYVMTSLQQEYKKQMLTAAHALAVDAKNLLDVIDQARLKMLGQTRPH
Test [4] has as its system Fibrinogen (Alexa647-labelled). Kind of test: fibrinogen binders on compound microarrays, profiling panel, artefact control for SMM control-protein annotation, biochemical, small-molecule microarray, 635/667 nm fluorescence (AID 1131).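 Note: z-score merges 667 nm fluorescence with per-spot signal-to-noise over triplicate slides.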 The note with it: fibrinogen-A647 binding fluorescence, higher = more signal.
For test [5], the target named is Follistatin (Homo sapiens) (UniProt P19883). Kind of test: follistatin binders on small-molecule microarrays, primary screen, biochemical, small-molecule microarray, 635/667 nm fluorescence (AID 1132). The note with it: FST binding, 635 nm fluorescence, higher = more signal.
Sequence of Follistatin (Homo sapiens) (P19883 whole entry, looked up): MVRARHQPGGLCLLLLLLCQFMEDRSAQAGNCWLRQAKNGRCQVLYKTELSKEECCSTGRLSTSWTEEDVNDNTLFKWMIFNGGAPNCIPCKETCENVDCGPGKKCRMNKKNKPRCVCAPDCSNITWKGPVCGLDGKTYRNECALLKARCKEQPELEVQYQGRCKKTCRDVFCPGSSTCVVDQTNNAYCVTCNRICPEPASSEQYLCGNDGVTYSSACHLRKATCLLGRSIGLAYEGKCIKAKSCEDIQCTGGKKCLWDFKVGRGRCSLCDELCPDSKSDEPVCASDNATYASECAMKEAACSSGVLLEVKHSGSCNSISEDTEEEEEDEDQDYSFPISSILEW
The target of test [6] is Fibroblast growth factor 2 (Homo sapiens) (UniProt P09038). As to the kind of experiment: FGF2 binders on small-molecule microarrays, primary screen, biochemical, small-molecule microarray, 635/667 nm fluorescence (AID 1133). The note with it: small-molecule microarray binding, FGF2, fluorescence 635/667; higher = more signal.
Sequence of Fibroblast growth factor 2 (Homo sapiens) (P09038 whole entry, looked up): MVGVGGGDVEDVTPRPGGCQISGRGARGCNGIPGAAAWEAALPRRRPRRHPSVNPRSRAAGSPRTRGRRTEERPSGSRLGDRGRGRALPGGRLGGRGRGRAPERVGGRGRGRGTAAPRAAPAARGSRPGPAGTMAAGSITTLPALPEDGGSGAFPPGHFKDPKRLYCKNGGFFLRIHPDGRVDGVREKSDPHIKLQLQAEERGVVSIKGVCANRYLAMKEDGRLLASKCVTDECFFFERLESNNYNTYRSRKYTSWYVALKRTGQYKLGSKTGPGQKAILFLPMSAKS
Test [7] can be described thus: mitochondrial membrane potential change in A549 cells, profiling panel, cell-based, JC-1 fluorescence, basal, 24 h, 100 nL (AID 1138).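 Note: A549 lung adenocarcinoma cells under basal conditions with no added stimulus; test concentration not given here.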 The note with it: higher = more signal.
The subject of another test is Lefty1. Kind of test: Lefty1 binders on small-molecule microarrays, primary screen, biochemical, small-molecule microarray, 635/667 nm fluorescence (AID 1139). The note with it: small-molecule microarray binding, fluorescence 635/667; higher = more signal.
The subject of test [8] is wheat germ agglutinin (Triticum aestivum), Alexa647-labelled. Kind of test: wheat germ agglutinin binders on compound microarrays, profiling panel, artefact control for SMM control-protein annotation, biochemical, small-molecule microarray, 635/667 nm fluorescence (AID 1140).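 Note: score merges 667 nm feature emission with signal to noise over triplicate slides.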 The note with it: WGA-A647 binding, 635 nm fluorescence, higher = more signal.
Test [9] addresses Luciferin 4-monooxygenase (Photinus pyralis) (UniProt P08659). Kind of test: firefly luciferase enzyme inhibitors, primary screen, biochemical, luminescence, purified enzyme, 2006 set (AID 1141).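 Note: cell-free assay with purified firefly luciferase at 100 ng per well in PBS; test concentration not given here.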 The note with it: SteadyGlo luminescence, 30 min, higher = more signal, called active from +8 up or from −8 down.
The subject of test [10] is Wnt5a (protein binding on small-molecule microarray). As to the kind of experiment: Wnt5a binders on small-molecule microarray, primary screen, biophysical, 635/667 nm fluorescence (AID 1142).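 Note: fluorescence read at 667 nm with signal to noise per printed feature.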 The note with it: 635 nm fluorescence, higher = more signal.
Test [11] in a line: cell viability in Huh7 cells, primary screen, cytotoxicity control for HCV replication inhibitor project, CellTiter-Glo luminescence, basal, 48 h (AID 1143).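 Note: Huh7 hepatoma cells carrying a hepatitis C replication reporter with no stimulus; test concentration not given here.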 The note with it: Huh7 HCV replicon, higher = more signal, called active from +8 up or from −8 down. (ATP-based viability assays read luminescence as a measure of living cells.)
The nature of test [12]: P. aeruginosa biofilm formation inhibitors, primary screen, PAO1 strain, BacTiter-Glo luminescence, LB-PBS (AID 1144). The note with it: 12 h, higher = more signal.
Test [13] is described as follows: CREB reporter modulators without forskolin, primary screen, cell-based, PC12, CRE-LacZ reporter, unstimulated (AID 1145). The note with it: no forskolin, luminescence, 4.5 h, higher = more signal, called active from +8 up or from −8 down.
Test [14] is described as follows: CREB reporter modulators under forskolin, primary screen, cell-based, PC12, CRE-LacZ reporter, forskolin-stimulated (AID 1146).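 Note: PC12 cells with 6xCRE LacZ reporter stimulated by forskolin 10 µM; beta-galactosidase reporter signal reflecting CREB driven transcription.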 The note with it: luminescence, 4.5 h, higher = more signal, called active from +8 up or from −8 down.
The target in test [15] is Streptavidin (Streptomyces avidinii) (UniProt P22629). Kind of test: streptavidin binders on small-molecule microarray, primary screen, artefact control for SMM compound annotation, biophysical, 635/667 nm fluorescence (AID 1147).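 Note: signal reflects streptavidin binding to arrayed compounds as a control protein.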 The note with it: streptavidin binding, higher = more signal.
Sequence of Streptavidin (Streptomyces avidinii) (P22629 whole entry, looked up): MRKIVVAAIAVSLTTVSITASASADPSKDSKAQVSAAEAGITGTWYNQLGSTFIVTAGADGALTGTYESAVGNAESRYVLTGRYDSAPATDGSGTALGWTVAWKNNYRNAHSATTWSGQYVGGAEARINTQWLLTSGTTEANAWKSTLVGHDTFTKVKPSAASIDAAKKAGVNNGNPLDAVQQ
Test [16] can be described thus: small-molecule binders of probe aInhba, primary screen, biochemical, small-molecule microarray, 635/667 nm fluorescence (AID 1148).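 Note: score merges 667nm spot fluorescence with signal-to-noise for antibody binding to printed compounds.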 The note with it: higher = more signal.
In test [17] the target is Torsin-1A (Homo sapiens) (UniProt O14656). Kind of test: torsin A binders from cell lysate, primary screen, small-molecule microarray, wild-type, 635/667 nm (AID 1149). The note with it: COS7 hTOR1A-WT lysate, 635 nm fluorescence, higher = more signal.
Sequence of Torsin-1A (Homo sapiens) (O14656 whole entry, looked up): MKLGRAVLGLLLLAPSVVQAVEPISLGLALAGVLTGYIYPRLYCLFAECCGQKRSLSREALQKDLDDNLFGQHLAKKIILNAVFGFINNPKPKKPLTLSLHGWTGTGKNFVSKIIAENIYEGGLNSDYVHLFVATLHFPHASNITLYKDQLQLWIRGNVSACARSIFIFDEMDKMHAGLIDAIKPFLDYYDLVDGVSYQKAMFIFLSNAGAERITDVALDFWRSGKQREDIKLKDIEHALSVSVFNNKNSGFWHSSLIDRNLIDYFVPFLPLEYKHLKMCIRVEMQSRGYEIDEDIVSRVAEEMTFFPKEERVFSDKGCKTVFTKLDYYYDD
Test [18] has the same target. As to the kind of experiment: small-molecule binders of mutant TOR1A in lysate, primary screen, cell lysate, small-molecule microarray, COS7 lysate, 635/667 nm fluorescence (AID 1150).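 Note: score pools 667 nm emission and signal to noise measuring lysate protein binding.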 The note with it: COS7 hTOR1A mutant lysate, 635 nm fluorescence, higher = more signal.
For test [19], the system named is Sonic hedgehog protein (Shh). Kind of test: small-molecule binders of Shh protein, primary screen, biochemical, small-molecule microarray, 635/667 nm fluorescence (AID 1151).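 Note: Shh protein binding to compounds spotted on small-molecule microarray slides; score combines spot fluorescence intensity with signal-to-noise across triplicate slides.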 The note with it: small-molecule microarray binding, 635 nm fluorescence; higher = more signal.

Sequence of Luciferin 4-monooxygenase (Photinus pyralis) (P08659 whole entry, looked up): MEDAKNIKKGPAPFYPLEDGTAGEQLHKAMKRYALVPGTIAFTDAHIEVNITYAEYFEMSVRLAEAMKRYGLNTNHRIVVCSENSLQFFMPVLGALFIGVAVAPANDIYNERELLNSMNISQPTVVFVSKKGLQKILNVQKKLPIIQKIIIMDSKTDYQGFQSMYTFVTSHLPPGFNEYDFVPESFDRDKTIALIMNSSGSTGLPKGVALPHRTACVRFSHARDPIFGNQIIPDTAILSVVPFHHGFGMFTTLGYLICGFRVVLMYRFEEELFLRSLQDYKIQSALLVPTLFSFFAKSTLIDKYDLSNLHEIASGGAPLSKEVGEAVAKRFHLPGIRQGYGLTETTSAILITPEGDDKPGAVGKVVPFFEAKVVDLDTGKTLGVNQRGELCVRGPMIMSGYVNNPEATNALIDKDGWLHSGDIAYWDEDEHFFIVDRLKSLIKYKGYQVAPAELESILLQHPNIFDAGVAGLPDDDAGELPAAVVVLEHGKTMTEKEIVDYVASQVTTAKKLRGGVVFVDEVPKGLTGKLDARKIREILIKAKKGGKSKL

Consider `CC(C)(C)OC(=O)CC[C@]1(C(=O)N2CCCCC2)N=C(c2ccc(OCCCO)cc2)O[C@H]1c1ccccc1CN=[N+]=[N-]`, for which the composite z-score in test [1] was determined as 3.05; in test [2], 1.21; in test [3], 0.72; in test [4] it was 0.978; in test [5] it was 1.4; in test [6] it was 1.42. Moreover, the composite z-score in the test on Lefty1 was determined as 0.675; in test [8] it was 1.09; in test [10] it was 1.13; in test [15], 0.835; in test [16] it was 0.927; with Torsin-1A (Homo sapiens) [17] it was 0.635. The composite z-score came out at 1.17 in the test with Torsin-1A (Homo sapiens) [18] and 0.251 in [19]. For the same molecule, the z-score in test [7] was 2.94; in [9], -3.56 (inactive); in test [11], -3.42 (inactive); in [12], -0.596 (inactive); in test [13], 0.927 (inactive); in test [14] it was -0.707 (inactive).
For the molecule `O=C1NC(=O)C2C1C=CC(C(O)c1ccc3c(c1)OCO3)N2Nc1ccc(Cl)cc1Cl` (stereo not given), the composite z-score in [1] is 1.24; in [2], 0.453; in [3], 0.822; in test [4], 0.0542; in [5], 0.579; in [6], -0.0317. In addition, the composite z-score in the test on Lefty1 is 0.194; in [8], 0.698; in test [10], -0.002; in test [15] it was 0.347; in [16], 0.249; with Torsin-1A (Homo sapiens) [17], 0.0858. For the same molecule, the composite z-score was -0.446 with Torsin-1A (Homo sapiens) [18] and -0.116 in test [19]. For the same molecule, the z-score is 0.512 in [7]; -0.109 (inactive) in test [9]; -0.0416 (inactive) in test [11]; -0.238 (inactive) in test [12]; 0.0501 (inactive) in [13]; -0.329 (inactive) in [14].
Consider `C[C@]12C(=O)N(CCCO)[C@@H]3C(=O)N(c4ccc(Cl)cc4)CC=CC31O[C@@H]1/C=C\CCCOC(=O)C12` (stereo not given in full), for which the composite z-score in test [1] was 2.25; in test [2], -0.549; in test [3], 0.438; in test [4], -2.51; in test [5], -0.804; in test [6], -1.72. Besides, the composite z-score is -0.68 with Lefty1; 1.13 in test [8]; -0.408 in test [10]; -1.19 in test [15]; -0.218 in [16]; -1.88 with Torsin-1A (Homo sapiens) [17]. The composite z-score was -1.13 with Torsin-1A (Homo sapiens) [18] and 0.399 in [19]. Also, the z-score in [7] is 0.202; in [9], -0.299 (inactive); in test [11], 0.231 (inactive); in test [12], 0.993 (inactive); in [13], -0.212 (inactive); in [14], -0.221 (inactive).
Consider `C=C(/C(=C/C[C@@H](OC(C)=O)c1ccccc1OCCO)c1cnc2ccccc2c1)C(C)C`, for which the composite z-score is 0.119 in test [1]; -0.198 in test [2]; 0.0328 in [3]; -0.571 in [4]; 1.17 in [5]; 1.48 in test [6]. For the same molecule, the composite z-score is 1.58 with Lefty1; 1.05 in [8]; 0.515 in test [10]; -0.02 in [15]; 0.167 in test [16]; 0.72 with Torsin-1A (Homo sapiens) [17]. The composite z-score with Torsin-1A (Homo sapiens) [18] was 0.0714; in test [19], 1.81. The z-score in test [7] was -0.111; in test [9], -0.557 (inactive); in test [11], -1.35 (inactive); in [12], 0.362 (inactive); in [13] it was 10.8 (active); in test [14], 0.982 (inactive).
In the case of `COC(=O)[C@@]1(Cc2ccc(F)cc2)[C@H]2c3cc(C(=O)N4CCCC4)n(Cc4ccccc4)c3C[C@H]2CN1C(=O)c1ccccc1`, the composite z-score in [1] is 1.66; in [2], 0.923; in test [3] it was 1.08; in test [4], 0.805; in test [5], 0.724; in [6], -0.481. For the same molecule, the composite z-score in the test on Lefty1 is -0.0042; in [8] it was 0.768; in [10], 0.379; in test [15], 1.38; in [16], -0.0413; with Torsin-1A (Homo sapiens) [17] it was 0.0257. Also, the composite z-score is 0.72 with Torsin-1A (Homo sapiens) [18] and -0.447 in [19]. The z-score in test [7] was -1.23; in [9] it was 2.22 (inactive); in test [11], -3.69 (inactive); in test [12], 0.195 (inactive); in [13] it was -0.368 (inactive); in test [14], 0.339 (inactive).
